JMJD2A Tudor inh: blocks the human JMJD2A Tudor domain | AlphaScreen JMJD2A-Tudor / H3K4me3 peptide binding | 390,000 compounds, 4.4% hits | Potency, µM (series often up to 114 µM), without a hit: at the highest dose activity change, negative = inhibition, usual class: inhibitors | O75164 | AID 504339; also: potency is read from the fitted curve at half-maximal effect; % is scaled to controls: 0 for no effect and ±100 for the full control effect; nearly all actives have a fitted effect of over 50% in size
BAZ2B block: BAZ2B (human) inhibition; Q9UIF8; AlphaScreen BAZ2B-H3K14Ac peptide displacement; Potency, µM (titrated, usually from 114 µM), for the others: at the top dose activity change, negative = inhibition, most hits filed as inhibitors; 360,000 compounds, 4.4% hits; also: potency is read from the fitted curve at half-maximal effect; % is scaled to controls: 0 for no effect and ±100 for the full control effect; nearly all actives have a fitted effect of over 60% in size
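Complex of BAZ2B and biotin-H3K14Ac (50 nM apiece) forms over 30 min at RT, then faces library compounds up to 110 uM for another 30 min; AlphaScreen beads added, 20 min dark incubation, luminescence read.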
HP1b binding inh: blocks HP1-beta chromodomain binding to methylated histone tails; P83916; AlphaScreen HP1-beta / biotin-H3K9me3 peptide binding; Potency, µM (series often up to 114 µM), for inactives: at the highest dose activity change, negative = inhibition, actives largely listed as inhibitors; 390,000 compounds, 0.56% hits; AID 540317; also: potency is read from the fitted curve at half-maximal effect; nearly all actives have a fitted effect of over 70% in size
Target sequence (P83916 whole entry, looked up): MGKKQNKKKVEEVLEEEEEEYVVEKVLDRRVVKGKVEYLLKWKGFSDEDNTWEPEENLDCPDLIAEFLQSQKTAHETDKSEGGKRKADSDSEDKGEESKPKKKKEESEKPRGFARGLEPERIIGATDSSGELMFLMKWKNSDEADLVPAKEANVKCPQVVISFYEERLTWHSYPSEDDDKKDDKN
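HP1-beta protein (50 nM final) preincubated 30 min at room temperature with biotinylated H3(1-18)K9me3 peptide (50 nM) in PBS pH 7.4, 0.01% Tween-20, then compound added for 30 min. AlphaScreen streptavidin donor/nickel chelate acceptor beads (10 ug/mL final), 30 min dark, luminescence read.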
Six1-Eya2 inh: Six1/Eya2 interaction inhibition. 360,000 compounds, 0.56% hits. activity change, % (no concentration beside the values). Q15475+O00167. AlphaScreen GST-Six1/His-Eya2 binding, biochemical; hits give low values; in the data active = activity change below about -65%; inconclusive = mostly about -30% to -63%; also: % is scaled to controls: 0 for no effect and ±100 for the full control effect
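GST-Six1 + His-Eya2 (5X stock: 250/500 nM); Tris pH 8.0, 300 mM NaCl, 0.05% BSA, 0.02% Tween 20; GSH donor/Ni acceptor beads; 1 h 37 °C dark; AlphaScreen readout.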
G9a inh: blocks human histone lysine methyltransferase G9a. Potency, µM (top dose mostly 102 µM), without a hit: top-dose activity, negative = inhibition, actives largely listed as inhibitors. G9a H3K9 monomethylation, AlphaScreen, 2 h. AID 504332. Q96KQ7. 350,000 compounds, 8.8% hits; also: potency is read from the fitted curve at half-maximal effect; % is scaled to controls: 0 for no effect and ±100 for the full control effect; nearly all actives have a fitted effect of over 75% in size
Target sequence (Q96KQ7 913-1193 limits assumed): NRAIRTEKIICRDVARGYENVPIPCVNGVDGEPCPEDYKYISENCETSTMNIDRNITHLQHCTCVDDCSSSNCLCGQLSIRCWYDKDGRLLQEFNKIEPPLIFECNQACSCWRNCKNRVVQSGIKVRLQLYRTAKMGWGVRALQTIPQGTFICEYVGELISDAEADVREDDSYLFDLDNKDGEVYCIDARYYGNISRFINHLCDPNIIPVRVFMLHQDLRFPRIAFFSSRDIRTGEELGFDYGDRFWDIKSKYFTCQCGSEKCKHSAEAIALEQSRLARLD
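Step 1: enzyme (final 20 nM) with compound, 15 min RT. Step 2: substrate peptide 500 nM and SAM 20 uM, 2 h RT. Step 3: anti-H3K9me1 antibody and AlphaScreen beads, 10 min, then plate read.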
CtBP-E1A inh: CtBP/E1A binding inhibition; activity change, % (no concentration beside the values); AID 651724; 340,000 compounds, 0.49% hits; AlphaScreen GST-E1A/His-CtBP binding, 1536-well; hits give low values; in the data active = activity change below about -65%; inconclusive = mostly about -30% to -63%; also: % is scaled to controls: 0 for no effect and ±100 for the full control effect
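Protein mix (5X: 125 nM each GST-E1A, His-CtBP) was incubated with pinned compound 2 h at 37 deg C in dark, in 50 mM Tris pH 8.0 buffer with 300 mM NaCl. Glutathione donor and nickel acceptor beads followed; AlphaScreen signal read after 1 h.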
Active calls of the source: *; ? = inconclusive; nt = no result given; ! = not confirmed by another sample; [ ] = remark or other dose. Most compounds without a hit are left out; they make up all but 10% or so of the library. Unless noted, calls follow the shape of the dose curve; as a rule, active = well fitted inhibition curve with a large enough effect; inconclusive = small, poorly fitted or top-dose-only effect; inactive = no such curve, though single readings can be large or run the other way.

SMILES	JMJD2A Tudor inh	BAZ2B block	HP1b binding inh	Six1-Eya2 inh	G9a inh	CtBP-E1A inh
O=[N+]([O-])c1ccc(COc2ccc(CN3CCOCC3)cc2)cc1	-26%	nt	25%	-1	nt	-4
CC(C)c1ccc2[nH]c(O)c(N=NC(=O)c3cccc(S(=O)(=O)Nc4ccccc4Cl)c3)c2c1	-11%	2%	9%	?	-24%	-20
C=CCOc1ccc(C=NNc2ccc(S(=O)(=O)Nc3ccccc3C(=O)O)cc2[N+](=O)[O-])cc1OC	16µM*	nt	?	-8	nt	-15
Cc1nnc(SCc2cc([N+](=O)[O-])cc3c2OCOC3)n(N)c1=O	-9%	-3%	41%	-3	2%	1
COc1ccc(C(=O)NCC(=O)OCC(=O)c2cccc3ccccc23)cc1	7%[57.1 µM]	nt	5%[57 µM]	nt	nt	nt
CCc1ccc(C2CC(c3ccccc3Cl)Nc3nc(N)nn32)cc1 (stereo not drawn)	-26%	-13%	31%	-8	11µM*	-4
CC1(C)C(=O)Nc2ccccc2N1C(=O)COC(=O)c1ccc(NC(N)=O)cc1	-20%	-10%	9%	-6	35µM*	-5
Cc1ccc(S(=O)(=O)Nc2ccc(S(=O)(=O)N3CCOCC3)cc2)cc1[N+](=O)[O-]	-11%	4%	16%	3	14%	7
CN1CCc2c(sc(NC(=O)CS(=O)(=O)c3ccc(F)cc3)c2C(N)=O)C1	-5%	0%	24%	-5	50µM*	-3
Cc1noc(C)c1CSCC(=O)Nc1cc(C(F)(F)F)ccc1N1CCCCC1	14%	5%	84%	5	40µM*	9
COc1ccc2c(=O)c3c(=O)n(-c4ccc(C)cc4)c(-c4ccccc4)nc3oc2c1	nt	-3%	nt	nt	10%	nt
Cc1nn(C)c2c1c(C(F)(F)F)cc(=O)n2CC(=O)NCc1ccc(OC(C)C)cc1	-12%	-6%	8%	nt	14%[59 µM]	nt
CCN1C(=NCCCCO)N[C@@H](c2cccc(F)c2)C(C(=O)OC)=C1C	?	?	1%	-15	10%[12.7 µM]	-15
COc1ccc(-c2c(C#N)c(C)nc3c2C(=O)c2ccccc2-3)cc1	-23%	19%	73%	-2	16%[0.501 µM]	nt
CCN1CCN(c2ccc(S(=O)(=O)N3CCCCC3)cc2NC(=O)c2cc3ccccc3o2)CC1	?	-20%	-27%	1	35µM*	0
Cc1noc(C)c1-c1ccc2ncnc(NC3CCCc4ccccc43)c2c1 (stereo not drawn)	-34%	nt	nt	nt	nt	nt
CCN(CC)CCCN=C1N[C@@H](c2cccc(C(F)(F)F)c2)C(C(=O)OC)=C(C)N1CC	25µM*	nt	25%	7	nt	6
Cc1c(Cl)cccc1NC(=O)CSc1nc(=O)n(Cc2ccco2)c2c1CCC2	?	-19%	12%	nt	2%[59 µM]	nt
CCOc1ccc(NC(=O)C2CCCN(S(=O)(=O)c3cccc4nonc34)C2)cc1 (stereo not drawn)	-16%	-12%	6%	nt	4%[59 µM]	nt
Cc1cc(C)nc(N/N=C2/CCSc3ccc(F)cc32)n1	-40%	-18%	30%	-4	35µM*	-11
CCOC(=O)c1c(NC(=S)Nc2ccccc2)sc2c1CCN(CC)C2	-1%	-35%	25%	-17	35µM*	-21
CCN(CC)c1ccc(NC(=O)c2c(C)noc2C)cc1	-27%	?	15%	-3	28µM*	4
COc1ccc(C(=O)Nc2ccc(NC(=O)c3cccs3)cn2)cc1	?	?	32%	5	22µM*	3
COc1ccc(Cl)cc1NC(=O)NCCc1c(C)nn(C)c1C	14%	-2%	31%	nt	-2%[12.7 µM]	nt
N/C(=N\OC(=O)c1ccccc1Cl)c1ccccn1	-15%	0%	10%	5	71µM*	6
SMILES	JMJD2A Tudor inh	BAZ2B block	HP1b binding inh	Six1-Eya2 inh	G9a inh	CtBP-E1A inh
CCCCNS(=O)(=O)c1ccc2nc(SCC(=O)Nc3sccc3C#N)[nH]c2c1	-18%	9%	12%	?	71µM*	?
COc1cccc(NC(=O)CN(C)C(C)C(=O)NC(C)c2ccc(Cl)cc2Cl)c1 (stereo not drawn)	-14%	-2%	40%	1	28µM*	-4
CN(C)S(=O)(=O)c1ccc(-c2csc(N/N=C/c3ccco3)n2)cc1	-14%	-23%	17%	-13	28µM*	-11
Cc1ccc(O)c(NC(=O)COCc2cc(-c3ccco3)on2)c1	-27%	-7%	?	nt	-32%[59 µM]	nt
CCSc1ccccc1C(=O)NCCCn1ccnc1	-31%	3%	29%	4	20µM*	1
COc1ccc(NC(=O)c2c(Nc3ccccc3)sc(C(=O)c3ccc(F)cc3)c2N)cc1	45µM*	?	-32%	-26	?	-13
Cc1cc(CNC(=O)Cn2nc(C)c([N+](=O)[O-])c2C)c2ccccc2n1	-19%	-19%	35%	0	35µM*	2
S=C(SSC(=S)N1CCOCC1)N1CCOCC1	nt	nt	nt	-9	nt	-3
C=C[C@]1(C)C[C@@H](OC(=O)CSCCN(CC)CC)[C@]2(C)C(C)CC[C@]3(CCC(=O)[C@H]32)[C@@H](C)[C@@H]1O (stereo partly drawn)	-10%	5%	43%	-5	-24%[59 µM]	-2
O=c1nc(/C=C/c2ccc(O)c(O)c2)oc2ccccc12	-29%	?	-6%	-19	40µM*	-16
O=C(CN1CCCC1)N1CCCc2ccccc21	3.5µM*	50µM*	?	-4	nt	-3
O=C(O)CCc1ccc(-c2cccs2)n1NC(=O)c1ccc(Cl)cc1Cl	-30%	-37%	-2%	-20	56µM*	-25
Cc1nn2c(C)c(C(=O)NCc3ccc(OC(C)C)cc3)cnc2c1-c1ccc(F)cc1	-15%	-7%	29%	nt	17%[59 µM]	nt
Cc1ccccc1S(=O)(=O)/N=C(/c1ccccc1)N1CCOCC1	32µM*	-8%	-9%	6	nt	0
S=c1[nH]nc(CNc2cccc(Cl)c2)o1	-26%	-22%	21%	8	18µM*	7
CCOC(=O)CN(C(=O)c1snc(C(N)=O)c1N)C(C(=O)NCCC(C)C)c1ccc(C)cc1 (stereo not drawn)	nt	nt	nt	-2	nt	1
CCN(CC)c1ccc(NC(=O)COC(=O)/C=C/c2nc3ccccc3s2)cc1	?	-26%	-6%	-15	6.3µM*	?
O=C(CCCC(=O)NCCc1ccccc1)NCCc1ccccc1	-5%[57.1 µM]	8%	-4%	9	-5%[59 µM]	14
Oc1c(Cl)cc(Cl)cc1C=Nc1ccccc1N1CCCC1	nt	45µM*	nt	nt	10µM*	nt
COc1ccccc1C(=O)N/C(=C/c1ccc2c(c1)OCO2)C(=O)Nc1ccc(C(=O)O)cc1	-4%	-18%	20%	-9	-13%	-19
O=C(CN1CCCC1)NC(c1ccccc1)c1ccccc1	1.4µM*	0%[0.457 µM]	?	-18	10µM*	-3

Screening data deposited in PubChem BioAssay by National Center for Advancing Translational Sciences (NCATS).
